This passage reports growth results from PubChem BioAssay (NCI).

Compounds without any hit were thinned out: in the full panel of roughly 83,000, 20% have a hit.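 Treatment: one concentration, 48 hours, 96-well format. Scoring: percent growth, with anything below 10 considered active.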 Values without a mark were called inactive. The source made the active and inactive calls.

This assay has as its system OVCAR-3 ovarian. Kind of assay: NCI-60 one-dose screen, 48 h (100 = growth as untreated, 0 = no growth, -100 = all killed). Particulars: 10 µM unless noted. The protocol: Growth inhibition of the OVCAR-3 human tumor cell line is measured as a screen for anti-cancer activity. Cells are grown in 96 well plates and exposed to the test compound for 48 hours. Compounds are tested at a single concentration, which is 10^-5 M for most compounds. The reported endpoint is percent growth (GI% or GIPRCNT), where numbers from 0 - 100% represent growth inhibition, and numbers from -100% - 0 represent cell death. For example, a value of 40 represents 60% growth inhibition. A value of 0 means no net growth occurred over the course of the experiment. A value of -40 indicates 40% of cells at the beginning of the experiment died by the end of the experiment. A value of -100 means all cells are dead at the end of the experiment.
NCI-60 Human Tumor Cell Lines Screen was performed using the standard one-dose NCI protocol, which is described in more detail at https://dtp.cancer.gov/discovery_development/nci-60/default.htm.
Compounds with GIPRCNT values below 10 were considered active. Activity score was based on GIPRCNT using the following formula: […]
Score is 0 for GIPRCNT values of 100 or above, 50 for GIPRCNT values of 0, and 100 for GIPRCNT values of -100.
For `NNC(=O)CNc1ccc2ccccc2c1`, the growth is 114%.
As to `COc1ccc2cn3c4ccc(O)cc4[nH]c(=O)c3c2c1`, the growth is -7.15% (active).
To `Nc1ccc(S(=O)(=O)Nc2cc(F)cc(F)c2)cc1` belongs 111%; to `CC(=O)N(N=O)c1ccc([N+](=O)[O-])cc1Cl`, 44.5%.
Then `C=C(C)[C@@H]1CC[C@]2(COC(=O)c3ccccc3C(=O)O)CC[C@]3(C)[C@H](CC[C@@H]4[C@@]5(C)CCCNC(C)(C)[C@@H]5CC[C@]43C)[C@@H]12`, with 68%; and `C/C(=N\Nc1cccc(Cl)n1)c1ccccn1`, with 26.7%; and `O=C(CCl)c1ccc2c(c1)CCCC2`, with 114%.
As to `CCN(CC)CCCNc1c2ccc(Cl)cc2nc2ccc(OC)cc12`, the growth is -11.5% (active).
On to `O=C(/C=C1\C(=O)N(Cc2ccc([N+](=O)[O-])cc2)c2ccccc21)c1ccc(OCCN2CCCC2)cc1`, for which the growth is 62.7%.
For `COc1cc(/C=C/C(=O)/C=C(/C=C/c2ccc(OC(C)=O)c(OC)c2)OB(F)F)ccc1OC(C)=O`, the growth was 18.9%.
To `CC[N+](C)(C)N` belongs 114%; to `CC(=O)OCC(=O)[C@@]1(O)[C@H](C)C[C@H]2[C@@H]3C=C(C)C4=Cc5c(cnn5-c5ccc(F)cc5)C[C@]4(C)[C@H]3[C@@H](O)C[C@@]21C`, -20% (active).
As to `CC[C@@H](C)/C=C(C)/C=C/C(=O)c1c(O)c(-c2ccc(OC(=O)[C@@]34CC[C@@](C)(C(=O)O3)C4(C)C)cc2)cn(O)c1=O`, the growth was 30.1%.
As for `O=c1c2c(c3ccccc3n1-c1ccccc1)NC(=S)NC2c1ccc(Cl)cc1` (stereo not given), the growth is 47.5%.
For the compound `CCS(=O)(=O)OCCO[C@H]1Cc2cc3ccc(=O)oc3cc2OC1(C)C`, the growth is 108%.
Take `O=C1C(=O)c2ccccc2C(O)=C1CCCc1ccc(C2CCCC2)cc1`: the growth was 39.3%.
Consider `CC(C)CCCCCOC(=O)c1ccccc1SSc1ccccc1C(=O)OCCCCCC(C)C`, for which the growth is 111%.
In the case of `CCOC(=O)C1=C(c2ccccc2)NC(=O)NC1CN1C(=O)c2ccccc2C1=O` (stereo not given), the growth was 111%.
Regarding `C#CCCCCCCC[C@@H]1OC(=O)[C@H]([C@@H](C)CC)NC(=O)[C@H]([C@@H](C)CC)NC(=O)CC(=O)[C@@H]1C`, the growth is 101%.
As to `CC(C)(CNC1CCCCC1)OC(=O)c1ccccc1`, the growth was 102%.
On to `O=C(O)COc1ccc([N+](=O)[O-])cc1Cl`, for which the growth is 123%.
Regarding `Cc1ncc(C(=O)Nc2ccc(CN3CCN(C)CC3)c(C(F)(F)F)c2)cc1C#Cc1c(N)ncc2ccccc12`, the growth was -68.9% (active).
On to `O=C1Nc2ccccc2/C1=C/c1cn(CC(O)Cn2cc(/C=C3\C(=O)Nc4ccccc43)c3ccccc32)c2ccccc12` (stereo not given), for which the growth was -85.1% (active).
For `COC1NC(Cl)=C(C#N)C(C#N)(C#N)C1(C)C` (stereo not given), the growth is 123%.
Take `O=c1oc2ccc3ccccc3c2cc1-c1ccnc2[nH]c(=S)[nH]c(=O)c12`: the growth is 107%.
Then `O=S(=O)(O)c1ccc2c(c1)Sc1cc(S(=O)(=O)O)ccc1O2`, with 122%.
`CC(C)(C)OC(=O)N1C/C(=C\c2ccccc2)C(=O)/C(=C/c2ccccc2)C1`: the growth is 103%.
As for `O=C(OCC1CC2(Cl)C(Cl)=C(Cl)C1(Cl)C2(Cl)Cl)C1C(C(=O)OCC2CC3(Cl)C(Cl)=C(Cl)C2(Cl)C3(Cl)Cl)C2(Cl)C(Cl)=C(Cl)C1(Cl)C2(Cl)Cl` (stereo not given), the growth was 107%.
To `C/C(=N\Nc1ccc(Cl)cn1)c1ccc2ccccc2n1` belongs 18.2%; to `O=C1OC(c2ccc(-c3ccccc3)cc2)=C/C1=C/c1c2ccccc2cc2ccccc12`, 97.9%.
As to `C=CCN(C)C`, the growth is 118%.
As to `COc1cc(NC(=O)CSc2nc3ccc(Cl)cc3c(=O)n2-c2ccc(F)cc2)cc(OC)c1OC`, the growth is 80.6%.
`COc1ccc(-c2nc(SCC(C)C)nc(Nc3ccccc3)c2C#N)cc1`: the growth is 46.2%.
In the case of `O=C(NCCCl)Nc1nccnc1OCc1ccc(F)cc1`, the growth is 117%.
With `CC(C)(C)c1cc(C[P+](c2ccc(Cl)cc2)(c2ccc(Cl)cc2)c2ccc(Cl)cc2)cc(C(C)(C)C)c1O`, the growth is 90.3%.
Then `O=C(c1ccccc1)c1ccccc1-c1ccccc1`, with 13.3%; and `C/C=C(/C)C(=O)OC1C=C(CO)C(=O)C(OC(=O)C(C)(O)C(C)Cl)C1C(C)C` (stereo not given), with -41.4% (active).
As to `COc1cc(/C=C/C(=O)c2ccc(F)cc2)ccc1OCCCCOc1cc2c(cc1OC)C(=O)N1CCCC1C=N2` (stereo not given), the growth is -28.8% (active).
Take `Oc1ccccc1\C=N/N=C/C=C/c1ccccc1`: the growth was 96.3%.
For the compound `COc1ccc(/C=N/c2cc(C(C)(C)C)nn2-c2ccccc2)cc1`, the growth was 125%.
